Compound activity (PubChem)
A selection follows.
aSyn UTR act – Activators working through SNCA 5'UTR binding (MLPCN); alpha-synuclein 5'UTR reporter, activators screen; activity score, % (tested at 7.5 µM), hits read low; hit rate 7.1% among 300,000; AID 1814; in the data active means activity score below about -60%
An asterisk follows results filed as active.

For COc1ccc(N(C(=O)c2cc3ccccc3oc2=O)C2C=CS(=O)(=O)C2)cc1 (configuration not stated) the results were aSyn UTR act -61.8*.
Screening COc1c2c(cc3oc(=O)c4c5ccc(O)cc5oc4c13)OC(C)(C)CC2 returned aSyn UTR act -198.8*.
For COc1ccc2cc(C(N)=O)c(=Nc3ccccc3)oc2c1 the results were aSyn UTR act -89.7*.
COc1cccc(NC(=O)NC2CCCCCCC2)c1 was read as aSyn UTR act -132.3*.
For CN1CCN(c2ccc(-c3cccc(NC(=O)COc4ccc(Cl)cc4)c3)nn2)CC1 the results were aSyn UTR act -130.5*.
For O=C(Nc1ccc(NC(=O)C2CC2)nc1)c1cccc(F)c1 the results were aSyn UTR act -161.0*.
Screening O=c1cc(N2CCN(c3ccc(F)cc3)CC2)[nH]c(=O)n1C1CCCCC1 returned aSyn UTR act -107.3*.
For Nn1c(SCc2ccccc2F)nnc1-c1cccnc1 the results were aSyn UTR act -176.9*.
`O=S(=O)(/C=C/c1ccccc1)Oc1ccccc1` gave aSyn UTR act -79.8*.
CCOc1ccc2c(c1)C(C)=CC(C)(C)N2S(=O)(=O)c1ccc(NC(C)=O)cc1 was read as aSyn UTR act 69.7.
O=C(Nc1ccc(C(=O)N2CCCC2)cc1)c1ccccc1F was read as aSyn UTR act -65.4*.
`Oc1ccccc1CNc1cnc2ccccc2c1` gave aSyn UTR act -259.7*.
For CCOC(=O)c1sc(-c2ccc(F)cc2)cc1N the results were aSyn UTR act -142.5*.
O=C(COC(=O)/C=C/c1ccccc1[N+](=O)[O-])Nc1ccc(OCc2ccccc2)cc1 was read as aSyn UTR act -121.9*.
For S=C(NCCc1cccc(Cl)c1)NC1CCCCC1 the results were aSyn UTR act -118.5*.
Screening O=[N+]([O-])c1ccc(-c2cn3c(n2)SCC3)cc1 returned aSyn UTR act -80.5*.
Screening O=C(Nc1ccc2oc(-c3ccccc3F)nc2c1)c1cncc(Br)c1 returned aSyn UTR act -65.0*.
`CCOC(=O)c1cc2c(s1)-c1c(C)cccc1OC2` gave aSyn UTR act -163.7*.
Screening COc1ccc2c(c1OC)C(=O)N(c1nccs1)C2 returned aSyn UTR act -110.8*.
Screening Cc1ccc(C(=O)/C=C/Nc2ccc([N+](=O)[O-])cc2Br)cc1 returned aSyn UTR act -124.4*.
O=C(Nc1ccc(Br)cc1)C1OCCc2ccccc21 (configuration not stated) was read as aSyn UTR act -83.7*.
For COc1ccc(-c2cc(=O)c3ccccc3s2)cc1 the results were aSyn UTR act -248.0*.
CCCc1c(C)c2ccc(OCC(C)=O)cc2oc1=O was read as aSyn UTR act -143.2*.
`Cc1nc(Nc2nc3c(c(=O)[nH]2)CCC3)nc2ccccc12` gave aSyn UTR act 125.6.
CCc1ccc(-c2cc(N)n(-c3ccccc3)n2)cc1 was read as aSyn UTR act -121.0*.
`COc1ccc(/C=N/NC(=S)Nc2ccccc2[N+](=O)[O-])cc1O` gave aSyn UTR act -131.0*.
For CCOc1ccc(NC(=O)c2nccnc2CO)cc1 the results were aSyn UTR act -120.1*.
`Cc1nn(-c2ccccc2)c2sc(C(=O)N3CCCCC3)cc12` gave aSyn UTR act -67.7*.
O=C(Cn1cccc1C(=O)c1ccccc1)NCc1ccccc1Cl was read as aSyn UTR act -73.9*.
Screening CN(C)c1ccc(CC(=O)c2nc3ccccc3s2)cc1 returned aSyn UTR act -124.8*.
N/C(=N\OC(=O)Cc1ccccc1)c1cccc(Br)c1 was read as aSyn UTR act -72.2*.
Cc1ccc(-c2nc3ccccc3o2)cc1NC(=O)c1ccc2c(c1)OCO2 was read as aSyn UTR act -150.8*.
O=C(Nc1cc2c(cc1Br)OCCO2)c1ccco1 was read as aSyn UTR act -100.6*.
`FC(F)(F)c1cc(Cl)c2nc(-c3ccccc3)cn2c1` gave aSyn UTR act -79.6*.
Screening Cc1ccc(-n2c(C)cc(C(=O)COC(=O)c3ccc[nH]c3=O)c2C)cc1 returned aSyn UTR act -122.3*.
`COc1ccc(NC(=O)Nc2ccccc2F)c(C)c1` gave aSyn UTR act -97.8*.
For C/C(=N\NC(=O)c1cccs1)c1ccc2ccccc2c1 the results were aSyn UTR act -92.1*.
For COc1ccc(C2CC(=O)N(C)c3ccccc3S2)cc1OC (configuration not stated) the results were aSyn UTR act -87.1*.
For O=C(Nc1ccc(Cl)cc1)Nc1ccon1 the results were aSyn UTR act -129.1*.
`COc1cc(C(=O)N/N=C/C2CC=CCC2)cc(OC)c1OC` (configuration not stated) gave aSyn UTR act 107.5.
For COc1ccc([N+](=O)[O-])cc1Nc1c2ccccc2nc2ccccc12 the results were aSyn UTR act 76.5.
For Cc1ccc(NC(=O)O/N=C/c2c(C)nn(C(C)(C)C)c2C)cc1Cl the results were aSyn UTR act 76.9.
